# Measured values as given in the supplement of paper PMC8253809.
# Tests used:
# Experiment in all cases: growth inhibition (% activity, log2 RLU normalised to DMSO / staurosporine); higher = more growth inhibition
# Conditions in all cases: 33 µM
# DIPGX29 = tested on: DIPGX29 (H3.3 K27M diffuse intrinsic pontine glioma line)
# In short: (§1)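 For each approved drug, the growth-inhibition value is the replicate median of per-plate normalised CellTiter-Glo data. Luminescence was log2-transformed and expressed as % activity between solvent and positive control wells. Drugs were applied in triplicate at a single final concentration of about 33 μM for 7 days at 37 °C, 5% CO2 to pHGG cell lines and H9-derived neural stem cells.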
# DIPGX37 = tested on: DIPGX37 (H3.3 K27M diffuse intrinsic pontine glioma line)
# In short: as §1
# DIPGX7 = tested on: DIPGX7 (H3.3 K27M diffuse intrinsic pontine glioma line)
# In short: as §1
# DIPGX9 = tested on: DIPGX9 (diffuse intrinsic pontine glioma line)
# In short: as §1
# HGGX39 = tested on: HGGX39 (paediatric high-grade glioma line)
# In short: as §1
# HGGX6 = tested on: HGGX6 (H3.3 G34R paediatric high-grade glioma line)
# In short: as §1
# HNSC = tested on: HNSC
# In short: as §1
# SUDIPGIV = tested on: SUDIPGIV (diffuse intrinsic pontine glioma line)
# In short: as §1
# SUDIPGVI = tested on: SUDIPGVI (diffuse intrinsic pontine glioma line)
# In short: as §1
# SUDIPGXIII = tested on: SUDIPGXIII (diffuse intrinsic pontine glioma line)
# In short: as §1
SMILES,growth inhibition (DIPGX29) [%],growth inhibition (DIPGX37) [%],growth inhibition (DIPGX7) [%],growth inhibition (DIPGX9) [%],growth inhibition (HGGX39) [%],growth inhibition (HGGX6) [%],growth inhibition (HNSC) [%],growth inhibition (SUDIPGIV) [%],growth inhibition (SUDIPGVI) [%],growth inhibition (SUDIPGXIII) [%]
CCCC(C(=O)OCCN(CC)CC)(c1ccccc1)c1ccccc1,3.18,1.54,2.35,0.685,0.885,3.92,4.69,1.52,1.12,2.55
CC(=O)O[C@H]1C(=O)[C@@]2(C)[C@H]([C@H](OC(=O)c3ccccc3)[C@]3(O)C[C@H](OC(=O)[C@H](O)[C@@H](NC(=O)c4ccccc4)c4ccccc4)C(C)=C1C3(C)C)[C@]1(OC(C)=O)CO[C@@H]1C[C@@H]2O,9.71,8.37,6.36,22,32.7,16.2,60.4,25.9,6.74,6
CO[C@H]1C[C@@H]2CC[C@@H](C)[C@@](O)(O2)C(=O)C(=O)N2CCCC[C@H]2C(=O)O[C@H]([C@H](C)C[C@@H]2CC[C@@H](O)[C@H](OC)C2)CC(=O)[C@H](C)/C=C(\C)[C@@H](O)[C@@H](OC)C(=O)[C@H](C)C[C@H](C)/C=C/C=C/C=C/1C,6.5,0.955,6.15,16.4,10.5,10.3,10.4,4.5,6.53,0.792
CCC(=O)O[C@]1(C(=O)CCl)[C@@H](C)C[C@H]2[C@@H]3C[C@H](F)C4=CC(=O)C=C[C@]4(C)[C@@]3(F)[C@@H](O)C[C@@]21C,3.65,5.29,1.18,4.83,7.98,1.82,-1.07,1.52,3.9,1.38
CCN(CC)CCOc1ccc(C(=C(Cl)c2ccccc2)c2ccccc2)cc1,26.6,11.7,45.2,12.3,36.3,28,63.5,32.8,1.14,0.221
O=C(CCCN1CC=C(n2c(=O)[nH]c3ccccc32)CC1)c1ccc(F)cc1,-2.81,-3.22,1.35,-2.63,-0.994,-4.16,3.11,-2.04,-2.84,0.682
O=C1c2c(O)ccc(O)c2C(=O)c2c(NCCNCCO)ccc(NCCNCCO)c21,62.2,58.9,59.1,55.9,61.6,59,62.7,59.9,35.8,39.8
C#C[C@]1(OC(C)=O)CC[C@H]2[C@@H]3CCC4=C[C@@H](OC(C)=O)CC[C@@H]4[C@H]3CC[C@@]21C,0.289,0.452,-1.67,1.3,-0.196,0.0724,1.57,-1.23,1.15,1.62
Oc1c(Cl)cc(Cl)c2cccnc12,4.67,3.08,4.55,5.64,6.44,-1.25,44.3,3.67,4.23,2.6
C=CCNC(N)=S,-0.199,0.393,-0.932,-0.168,1.56,1.43,-1.32,-1.24,-2.19,-0.232
Nc1ccc(O)c(C(=O)O)c1,0.36,1.83,0.431,2.63,1.1,1.6,2.49,0.538,1.92,-1.01
NC(=O)c1cccnc1,-0.689,-1.05,-0.0852,0.951,0.786,0.835,0.303,-0.404,-0.906,0.194
Nc1nc2c(ncn2COCCO)c(=O)[nH]1,-1.73,1.12,1.01,0.254,1.26,-2.13,5.44,-0.972,-0.331,0.201
CC[C@@H]1C(=O)OC[C@@H]1Cc1cncn1C,-0.467,1.71,-1.24,-1.88,0.217,-0.083,-2.25,-1.63,0.518,-11.1
CC1(C(=O)O)CCC2(C)CCC3(C)C(=CC(=O)C4C5(C)CCC(OC6OC(C(=O)O)C(O)C(O)C6OC6OC(C(=O)O)C(O)C(O)C6O)C(C)(C)C5CCC43C)C2C1 (stereo not given),-2.43,0.376,-1.5,-0.788,-1.63,-0.137,-2.93,-1.58,-3.15,0.0626
CCCCCOC(=O)Nc1nc(=O)n([C@@H]2O[C@H](C)[C@@H](O)[C@H]2O)cc1F,-0.544,1.13,0.087,0.193,1.46,0.0555,-0.694,-0.463,0.998,1.54
COCCc1ccc(OCC(O)CNC(C)C)cc1 (stereo not given),0.745,0.102,1.22,2.73,2.04,1.92,-0.726,0.382,2.97,-0.552
CN/C(=N\CCSCc1nc[nH]c1C)NC#N,0.842,1.91,1.01,0.766,1.68,1.98,0.707,-0.184,2.38,0.0177
CN(C)CCc1c[nH]c2ccc(Cn3cncn3)cc12,-0.697,0.65,-0.925,0.553,1.2,1.15,-1.13,-0.297,1.51,-0.819
COC(=O)C1=C(C)NC(C)=C(C(=O)OCCN2CCN(C(c3ccccc3)c3ccccc3)CC2)C1c1cccc([N+](=O)[O-])c1 (stereo not given),5.69,6.99,4.72,4.03,8.12,5.46,73,3.75,6.07,22
